Data on 31 compounds can be found in PubChem BioAssay (NCATS).

The target in assay [1] is Rap guanine nucleotide exchange factor 4 (Homo sapiens) (UniProt Q8WZA2). The experiment in a line: Confirmatory qHTS for agonist of cAMP-regulated guanine nucleotide exchange factor 4 (EPAC2) (AID 1645884). For activation: % is set by controls: 0 for no effect and ±100 for the full control effect.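 Note: nucleotide exchange releases bodipy-GDP from Rap1 and this lowers its fluorescence; nearly all actives have a fitted effect of over 65% in size.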 Note: potency is the fitted concentration of half-maximal effect. For orientation: In qHTS, concentration-response curves come from the screen itself.
Assay [2] shares this target. Briefly: Confirmatory qHTS for antagonist of cAMP-regulated guanine nucleotide exchange factor 4 (EPAC2) (AID 1645885). For activity change, negative = inhibition: % is set by controls: 0 for no effect and ±100 for the full control effect. Note: nearly all actives have a fitted effect of over 25% in size. Note: potency is the fitted concentration of half-maximal effect.
The target of assay [3] is Rap guanine nucleotide exchange factor 3 (Homo sapiens) (UniProt O95398). The experiment in a line: Counterscreen qHTS for antagonist of cAMP-regulated guanine nucleotide exchange factor 3 (EPAC1) (AID 1645888).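 Note: fluorescence loss as bound BODIPY-GDP is released from Rap1B; % of control where 0% means no effect.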 An outline of the steps:
(§1)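 Rap1B–BODIPY-GDP (250 nM) with 50 uM GDP; compounds pin-transferred to 9.74 nM–152 uM final (activator) or from 7.32 nM upwards (inhibitor). Fluorescence Ex/Em 480/540 nm read at 5 and 30 min, then after adding cAMP or buffer, at room temperature.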
In general terms: Counterscreens check selectivity or assay interference.

The target is the same in assay [4]. The experiment in a line: Confirmatory qHTS for agonist of cAMP-regulated guanine nucleotide exchange factor 3 (EPAC1) (AID 1645881).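 Note: EPAC1 catalysed release of BODIPY-GDP from Rap1B seen as fluorescence loss; 100% = effect of cAMP agonist control; nearly all actives have a fitted effect of over 75% in size.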
The target is the same in assay [5]. Briefly: Counterscreen qHTS for agonist of cAMP-regulated guanine nucleotide exchange factor 3 (EPAC1) (AID 1645889). Note: % of control where 0% means no effect; nearly all actives have a fitted effect of over 40% in size. A digest of the protocol: as §1
Assay [6] has as its target Cytochrome P450 1A2 (Homo sapiens) (UniProt P05177). Briefly: p450-cyp1a2 (AID 410; calls by dose curve; note: potency is the fitted concentration of half-maximal effect). An outline of the steps: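 Luminescent demethylation readout: Luciferin-ME (100uM, equal to Km) turned over by 20nM CYP1A2 for 60 min at room temperature after NADPH regeneration addition, following 10 min compound preincubation. Normalization used 57 uM furafylline as full inhibition.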

Assay [7] addresses Glucocorticoid receptor (Homo sapiens) (UniProt P04150). The experiment in a line: GR-GFP Redistribution (AID 450;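 active = compounds whose dose series gives a full or clear partial fitted curve of increased nuclear translocation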; note: potency is the fitted concentration of half-maximal effect). The conditions noted are these: U2OS GR-GFP nuclear translocation, laser cytometry, 2 h.
The target is the same in assay [8]. Briefly: GR-EFC Redistribution (AID 451; calls by dose curve; note: potency is the fitted concentration of half-maximal effect). The settings on record: CHO-K1 GR-EFC translocation, beta-gal luminescence, 2 h. An outline of the steps: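 CHO-K1 cells expressing nuclear EA and GR-ED fragments of b-gal; compounds titrated up to 46 uM final, 2 h at 37 C. GR nuclear translocation read as complemented b-gal luminescence after 1 h RT detection.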
For assay [9], the target named is Mitogen-activated protein kinase 10 (Mus musculus) (UniProt Q61831). Briefly: JNK3 AlphaScreen Assay (AID 530; active = well fitted curve in either direction with a large enough effect, not every such curve was filed as active;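 note: kinase came from lysate of stimulated human HepG2 cells; signal reports phosphorylation of biotinylated GST-cJun 1-79 at Ser73 with 10 µM ATP; series mostly up to about 57 µM; % is set by controls: 0 for no effect and ±100 for the full control effect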). An outline of the steps:
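Activity was read by AlphaScreen after JNK3-containing HepG2 lysate (cytokine pre-activated) phosphorylated biotinylated GST-cJun with 10 uM ATP at room temperature. Phospho-Ser73 cJun antibody with Protein-A acceptor beads provided detection.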
For orientation: In Alpha technology, singlet oxygen from a donor bead excites a nearby acceptor bead.

Assay [10] addresses 3',5'-cyclic-AMP phosphodiesterase 4B (Homo sapiens) (UniProt Q07343). The experiment in a line: qHTS Assay for Inhibitors of PDE-IV (AID 607; active = well fitted activation curve with a large enough effect in the main read-out, with a control signal flat, not every such curve was filed as active; note: % of control where 0% means no effect). An outline of the steps: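 HEK293 ACTOne cells with CNG channel (1000/well), endogenous PDE4; membrane potential dye, compounds up to 22.9 uM final. Fluorescence Ex 535/Em 590; RO 20-1724 (100 uM final) as reference.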
Assay [11] deals with Cytochrome P450 2C9 (Homo sapiens) (UniProt P11712). The experiment in a line: qHTS Assay for Inhibitors and Substrates of Cytochrome P450 2C9 (AID 883). Note: % is set by controls: 0 for no effect and ±100 for the full control effect; nearly all actives have a fitted effect of over 60% in size. A digest of the protocol:
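10nM CYP2C9 + 100uM Luciferin-H (=KM), 25mM KPO4; cpd 10 min 37C; NADPH regen, 60 min 37C; stop/detect with P450 Glo-Buffer 20 min; luminescence. Norm. to 57uM sulphaphenazole as full inhibition.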

Assay [12] has as its target Cytochrome P450 3A4 (Homo sapiens) (UniProt P08684). Briefly: qHTS Assay for Activators of Cytochrome P450 3A4 (AID 885). Note: nearly all actives have a fitted effect of over 65% in size. An outline of the steps: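 Human CYP3A4 dealkylates Luciferin-PPXE to luciferin, which luciferase detection converts to light. Substrate was at its KM (25uM), buffer 200mM KPO4, reaction 60 min at RT.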
The target of assay [13] is Cytochrome P450 2D6 (Homo sapiens) (UniProt P10635). Briefly: qHTS Assay for Inhibitors and Substrates of Cytochrome P450 2D6 (AID 891).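 Note: luciferin methyl ether substrate demethylated by CYP2D6 with NADPH regeneration; % is set by controls: 0 for no effect and ±100 for the full control effect; nearly all actives have a fitted effect of over 60% in size.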 A digest of the protocol:
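Luminescent read-out of luciferin formed by 5 nM human CYP2D6 demethylating 30 uM Luciferin-ME EGE (Km level) over 60 min at room temperature after NADPH regeneration addition. Data normalized to full inhibition by 1.43 uM quinidine.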

In assay [14] the target is Cytochrome P450 2C19 (Homo sapiens) (UniProt P33261). The experiment in a line: qHTS Assay for Inhibitors and Substrates of Cytochrome P450 2C19 (AID 899). Note: % is set by controls: 0 for no effect and ±100 for the full control effect; nearly all actives have a fitted effect of over 60% in size. An outline of the steps: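 Luminescent read-out of luciferin formed from Luciferin-H EGE (10uM, equal to KM). Enzyme 5nM in 50mM KPO4; compound added, 10 min at 37C, then NADPH regenerating system for 60 min at 37C. Full inhibition defined by 57uM ketoconazole.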

Assay [15] deals with DNA dC->dU-editing enzyme APOBEC-3G (Homo sapiens) (UniProt Q9HC16). The experiment in a line: qHTS for inhibitors of Vif-A3G interactions: Validation (AID 588379). Note: 0% is about no effect. A digest of the protocol: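 Yellow fluorescence (Ex 488, Em 500-530) of Vif-coexpressing HeLa A3G-eYFP cells, scanned by Acumen cytometer, reports blocked A3G degradation. Cells plated at 700/well overnight at 37 deg C before compound addition, then a further overnight compound incubation at 37 deg C.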

In assay [16] the target is Tumor susceptibility gene 101 protein (Homo sapiens) (UniProt Q99816). Briefly: qHTS Assay for Iinhibitors of HIV-1 Budding by Blocking the Interaction of PTAP/TSG101: Hit Validation (AID 651600). Note: potency is the fitted concentration of half-maximal effect; nearly all actives have a fitted effect of over 70% in size. An outline of the steps:
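Fluorescence polarization binding assay: Tsg101 binding domain (10 uM) mixed with compounds and FITC-labeled PTAP peptide (50 nM) in HEPES pH 7.5, 0.15 M NaCl, 0.01% Tween 20, EDTA, TCEP; 20 min at r.t.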

Values without a mark were called inactive. Inconclusive results are not listed. Calls of active or inactive are those of the source. Unless noted, calls come from the whole dose curve; as a rule, active = well fitted curve in the direction sought with a large enough effect; inconclusive = small, poorly fitted or top-dose-only effect, or another doubt; inactive = no such curve, though single readings can be large; an effect the other way counts as inactive or inconclusive.

Chain of Rap guanine nucleotide exchange factor 3 (Homo sapiens) (O95398 whole entry, looked up): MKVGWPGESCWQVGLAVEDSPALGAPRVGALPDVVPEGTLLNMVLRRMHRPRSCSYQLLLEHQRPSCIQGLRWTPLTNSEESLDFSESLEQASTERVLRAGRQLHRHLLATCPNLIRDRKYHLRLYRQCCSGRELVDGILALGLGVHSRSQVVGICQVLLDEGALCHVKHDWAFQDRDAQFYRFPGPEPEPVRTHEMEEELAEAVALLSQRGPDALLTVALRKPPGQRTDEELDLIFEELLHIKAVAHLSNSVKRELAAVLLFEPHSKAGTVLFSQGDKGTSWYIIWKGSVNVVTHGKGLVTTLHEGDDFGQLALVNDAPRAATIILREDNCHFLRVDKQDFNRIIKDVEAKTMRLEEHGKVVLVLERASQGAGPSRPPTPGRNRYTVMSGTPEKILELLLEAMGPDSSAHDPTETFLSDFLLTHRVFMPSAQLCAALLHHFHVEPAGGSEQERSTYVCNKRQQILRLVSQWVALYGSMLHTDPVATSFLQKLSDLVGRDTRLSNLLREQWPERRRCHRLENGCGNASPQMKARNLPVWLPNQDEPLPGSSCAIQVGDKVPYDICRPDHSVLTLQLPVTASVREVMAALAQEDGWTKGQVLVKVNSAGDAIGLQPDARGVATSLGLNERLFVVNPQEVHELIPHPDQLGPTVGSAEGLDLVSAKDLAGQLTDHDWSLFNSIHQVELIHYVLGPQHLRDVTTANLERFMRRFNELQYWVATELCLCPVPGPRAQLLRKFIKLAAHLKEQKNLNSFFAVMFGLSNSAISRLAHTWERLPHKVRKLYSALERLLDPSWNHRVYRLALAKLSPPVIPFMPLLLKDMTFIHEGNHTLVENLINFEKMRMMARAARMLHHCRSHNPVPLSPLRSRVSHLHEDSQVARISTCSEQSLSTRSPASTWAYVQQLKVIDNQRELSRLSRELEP
Chain of Rap guanine nucleotide exchange factor 4 (Homo sapiens) (Q8WZA2 whole entry, looked up): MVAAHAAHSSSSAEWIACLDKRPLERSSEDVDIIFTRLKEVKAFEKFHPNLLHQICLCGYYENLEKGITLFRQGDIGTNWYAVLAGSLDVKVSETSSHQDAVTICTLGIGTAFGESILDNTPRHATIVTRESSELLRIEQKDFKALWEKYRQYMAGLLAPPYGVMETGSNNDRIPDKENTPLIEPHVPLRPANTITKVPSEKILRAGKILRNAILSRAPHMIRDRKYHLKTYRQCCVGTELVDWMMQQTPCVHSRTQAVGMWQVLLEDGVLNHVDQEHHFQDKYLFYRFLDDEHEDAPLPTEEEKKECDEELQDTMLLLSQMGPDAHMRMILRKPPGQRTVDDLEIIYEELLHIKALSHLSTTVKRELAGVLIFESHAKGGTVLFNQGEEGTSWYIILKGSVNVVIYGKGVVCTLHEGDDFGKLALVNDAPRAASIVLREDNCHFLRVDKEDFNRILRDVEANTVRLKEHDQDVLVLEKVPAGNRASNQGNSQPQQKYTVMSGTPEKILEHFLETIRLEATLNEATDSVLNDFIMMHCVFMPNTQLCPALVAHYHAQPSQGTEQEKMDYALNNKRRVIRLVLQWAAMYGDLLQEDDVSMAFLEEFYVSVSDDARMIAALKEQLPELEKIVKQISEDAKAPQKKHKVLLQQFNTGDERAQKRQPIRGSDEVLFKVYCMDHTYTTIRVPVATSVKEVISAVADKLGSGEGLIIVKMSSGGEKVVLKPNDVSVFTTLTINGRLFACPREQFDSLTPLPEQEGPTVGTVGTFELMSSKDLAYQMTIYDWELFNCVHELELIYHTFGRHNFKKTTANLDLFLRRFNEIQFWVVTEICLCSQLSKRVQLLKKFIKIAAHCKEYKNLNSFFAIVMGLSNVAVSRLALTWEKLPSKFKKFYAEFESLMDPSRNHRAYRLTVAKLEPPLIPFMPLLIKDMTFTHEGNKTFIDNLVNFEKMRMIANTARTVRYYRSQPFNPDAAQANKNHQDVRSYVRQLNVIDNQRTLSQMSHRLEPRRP
Chain of Glucocorticoid receptor (Homo sapiens) (P04150 whole entry, looked up, the tested form may be a part): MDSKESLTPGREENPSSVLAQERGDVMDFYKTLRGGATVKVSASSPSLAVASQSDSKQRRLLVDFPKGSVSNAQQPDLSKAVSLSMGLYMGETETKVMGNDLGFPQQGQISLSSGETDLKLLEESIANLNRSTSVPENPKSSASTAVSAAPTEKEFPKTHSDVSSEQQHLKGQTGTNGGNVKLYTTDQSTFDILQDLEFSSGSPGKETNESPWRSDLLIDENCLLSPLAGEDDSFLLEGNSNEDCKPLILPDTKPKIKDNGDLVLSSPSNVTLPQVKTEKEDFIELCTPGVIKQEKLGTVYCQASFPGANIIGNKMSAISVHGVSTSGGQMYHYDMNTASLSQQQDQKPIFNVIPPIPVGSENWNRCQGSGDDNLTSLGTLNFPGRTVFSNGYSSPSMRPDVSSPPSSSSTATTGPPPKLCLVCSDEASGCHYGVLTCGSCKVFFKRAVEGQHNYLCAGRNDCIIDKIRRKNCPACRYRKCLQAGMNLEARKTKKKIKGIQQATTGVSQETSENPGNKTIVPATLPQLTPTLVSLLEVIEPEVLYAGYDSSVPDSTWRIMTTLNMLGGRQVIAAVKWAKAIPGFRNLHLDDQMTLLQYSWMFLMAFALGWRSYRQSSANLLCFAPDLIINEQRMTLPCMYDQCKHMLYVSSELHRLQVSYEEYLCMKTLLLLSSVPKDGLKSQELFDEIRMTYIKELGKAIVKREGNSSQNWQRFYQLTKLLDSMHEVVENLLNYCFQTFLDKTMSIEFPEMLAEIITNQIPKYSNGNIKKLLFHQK
Chain of Cytochrome P450 2D6 (Homo sapiens) (P10635 whole entry, looked up): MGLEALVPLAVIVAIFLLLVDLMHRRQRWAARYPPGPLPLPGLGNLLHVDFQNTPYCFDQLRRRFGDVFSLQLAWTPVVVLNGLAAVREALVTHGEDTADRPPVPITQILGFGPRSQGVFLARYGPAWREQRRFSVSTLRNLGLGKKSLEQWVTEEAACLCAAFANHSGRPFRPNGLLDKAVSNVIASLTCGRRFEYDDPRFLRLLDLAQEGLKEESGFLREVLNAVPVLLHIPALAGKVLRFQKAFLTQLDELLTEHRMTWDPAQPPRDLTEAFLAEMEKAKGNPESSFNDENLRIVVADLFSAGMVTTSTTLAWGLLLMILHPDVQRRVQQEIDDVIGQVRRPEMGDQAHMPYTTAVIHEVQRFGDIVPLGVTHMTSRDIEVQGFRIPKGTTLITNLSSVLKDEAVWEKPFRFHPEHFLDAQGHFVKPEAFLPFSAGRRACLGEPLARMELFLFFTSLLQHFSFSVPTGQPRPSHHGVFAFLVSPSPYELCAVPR
Chain of DNA dC->dU-editing enzyme APOBEC-3G (Homo sapiens) (Q9HC16 whole entry, looked up): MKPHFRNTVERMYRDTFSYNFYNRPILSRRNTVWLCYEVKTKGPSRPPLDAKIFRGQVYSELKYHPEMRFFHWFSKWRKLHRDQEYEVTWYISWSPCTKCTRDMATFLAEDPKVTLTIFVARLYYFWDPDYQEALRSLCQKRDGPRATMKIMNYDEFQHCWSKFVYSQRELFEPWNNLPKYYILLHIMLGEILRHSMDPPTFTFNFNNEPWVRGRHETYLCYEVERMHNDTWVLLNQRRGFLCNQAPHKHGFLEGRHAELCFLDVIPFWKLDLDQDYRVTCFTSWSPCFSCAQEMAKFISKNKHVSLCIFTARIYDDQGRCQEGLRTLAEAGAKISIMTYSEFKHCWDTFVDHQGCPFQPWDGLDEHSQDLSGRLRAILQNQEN
Chain of Cytochrome P450 2C9 (Homo sapiens) (P11712 whole entry, looked up): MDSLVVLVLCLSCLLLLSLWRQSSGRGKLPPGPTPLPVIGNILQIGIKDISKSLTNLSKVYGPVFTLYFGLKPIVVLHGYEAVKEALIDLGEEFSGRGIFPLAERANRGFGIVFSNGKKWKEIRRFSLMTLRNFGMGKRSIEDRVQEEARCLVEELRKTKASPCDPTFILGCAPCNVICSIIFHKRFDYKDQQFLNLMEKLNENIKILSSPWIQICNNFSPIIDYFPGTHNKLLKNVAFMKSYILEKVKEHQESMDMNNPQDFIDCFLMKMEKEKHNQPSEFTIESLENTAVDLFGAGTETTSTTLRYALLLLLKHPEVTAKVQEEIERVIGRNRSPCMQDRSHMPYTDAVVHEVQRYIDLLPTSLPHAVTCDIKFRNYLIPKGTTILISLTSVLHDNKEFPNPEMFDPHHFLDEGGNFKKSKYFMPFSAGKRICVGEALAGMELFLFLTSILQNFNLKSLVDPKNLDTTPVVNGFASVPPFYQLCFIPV
Chain of Cytochrome P450 1A2 (Homo sapiens) (P05177 whole entry, looked up): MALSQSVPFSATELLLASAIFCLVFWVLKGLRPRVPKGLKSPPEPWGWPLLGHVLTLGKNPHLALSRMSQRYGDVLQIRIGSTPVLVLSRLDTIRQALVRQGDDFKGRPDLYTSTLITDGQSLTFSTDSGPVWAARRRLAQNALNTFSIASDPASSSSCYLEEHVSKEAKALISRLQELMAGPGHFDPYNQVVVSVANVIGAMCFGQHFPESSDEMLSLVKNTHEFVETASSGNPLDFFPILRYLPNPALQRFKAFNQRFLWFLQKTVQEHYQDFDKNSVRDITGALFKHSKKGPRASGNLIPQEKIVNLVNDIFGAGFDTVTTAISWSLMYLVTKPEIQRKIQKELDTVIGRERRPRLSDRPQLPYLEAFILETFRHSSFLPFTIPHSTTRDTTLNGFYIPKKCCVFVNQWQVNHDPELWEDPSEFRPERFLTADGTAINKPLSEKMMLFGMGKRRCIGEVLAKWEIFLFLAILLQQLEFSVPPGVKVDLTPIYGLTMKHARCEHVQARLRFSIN
Chain of Tumor susceptibility gene 101 protein (Homo sapiens) (Q99816 whole entry, looked up, the tested form may be a part): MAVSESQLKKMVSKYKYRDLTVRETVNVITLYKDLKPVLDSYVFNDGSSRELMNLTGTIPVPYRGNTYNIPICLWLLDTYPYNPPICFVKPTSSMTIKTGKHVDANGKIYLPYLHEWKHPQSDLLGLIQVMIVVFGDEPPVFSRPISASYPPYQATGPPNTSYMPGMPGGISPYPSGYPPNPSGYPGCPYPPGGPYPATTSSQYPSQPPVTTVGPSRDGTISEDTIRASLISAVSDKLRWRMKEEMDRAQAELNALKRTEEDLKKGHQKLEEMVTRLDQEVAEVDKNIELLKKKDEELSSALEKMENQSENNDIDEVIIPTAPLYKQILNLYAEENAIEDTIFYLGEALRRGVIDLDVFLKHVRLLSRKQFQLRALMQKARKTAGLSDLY

As to `Oc1ccccc1N=Cc1c(O)ccc2ccccc12`, the activation in assay [1] was 0% [at 17.1 µM, percent relative to cAMP agonist control]. Besides, the Potency result in assay [2] is “inactive”. For the same compound, the activity change, negative = inhibition in [3] was -12% [at 30.8 µM].
Take `CC1=CC(=C(C#N)c2nc3ccccc3s2)C=C(C)N1Cc1ccco1`: the Potency entry in assay [1], in [2] and in assay [3] was “inactive” in each case.
Consider `Cc1nc(C)c(-c2csc(Nc3ccc(C(=O)O)c(O)c3)n2)s1`, for which the Potency entry in assay [1], in assay [2] and in assay [3] was “inactive” in each case.
On to `C/C(=N\N(Cc1ccccc1)c1ccccc1)c1ccncc1`, for which the activation in [1] was -6.71% [at 17.1 µM, percent relative to cAMP agonist control]. Also, the Potency entry in assay [2] was “inactive”.
For the compound `O=C(N/N=C/c1ccc(O)c(O)c1)C1c2ccccc2Oc2ccccc21`, the Potency result in assay [1], in assay [2] and in [3] was “inactive” each time.
`COc1ccc(C2Nc3ccccc3-c3cc(C)nn32)c(OC)c1` (stereo not drawn): the Potency entry in assay [1], in [2] and in assay [3] was “inactive” throughout.
Take `O=C1Nc2ccccc2N=C(c2ccccc2)c2ccccc21`: the Potency entry in [4] is “inactive”. Also, the activation in [5] is 39.2% [at 30.8 µM].
Consider `CCCC/C=C/[C@H](c1ccccc1)[C@H](CO)Cc1cccnc1`, for which the Potency entry in assay [4] and in [5] was “inactive” each time.
Consider `Cc1ccc(N2C(=O)c3ccccc3C2Nc2ccccc2F)nc1` (stereo not drawn), for which the activation in [1] is 11.4% [at 17.1 µM, percent relative to cAMP agonist control]. In addition, in [2], the Potency entry was “inactive”. Also, the activity change, negative = inhibition in assay [3] was 13.9% [at 30.8 µM].
Consider `COc1ccc(S(=O)(=O)Nc2ccc(F)cc2)c(C)c1C`, for which the Potency entry in assay [1] and in assay [3] was “inactive” each time. The Potency in assay [2] was 5.36 µM (active).
On to `CCc1nc2c(OCc3ccc(C(F)(F)F)cc3)cccn2c1N(C)C(=O)C1CC1`, for which the Potency entry in [4] and in [5] was “inactive” each time.
Turning to `CN(C)/C=C1\C=C2C(=O)c3ccccc3N2C1=O`, the Potency in assay [1] was 5.01 µM (active).
Regarding `O=C(CSc1ncnc2[nH]ncc12)Nc1cccc(Oc2ccccc2)c1`, in [1], the activation was 10.9% [at 17.1 µM, percent relative to cAMP agonist control]. In addition, the Potency result in assay [2] is “inactive”. Further, the activity change, negative = inhibition in assay [3] was -9.96% [at 30.8 µM].
`N#C/C(=C\c1ccc(Sc2ccccc2)o1)c1nc2ccccc2[nH]1`: in [1], the Potency is 112 µM (active). The Potency result in [2] and in assay [3] was “inactive” in each case.
With `CCOC(=O)C1Oc2ccccc2C(c2ccc(OC)cc2)=C1C(=O)OC` (stereo not drawn), the Potency entry in assay [4] and in [5] was “inactive” each time.
As to `CCOC(=O)C1(C)C=C(Nc2ccc(C(N)=O)cc2)C(=O)N1c1ccccc1` (stereo not drawn), the Potency entry in [1] and in [3] was “inactive” in each case. The Potency in [2] was 10.7 µM (active).
Regarding `CCOC(=O)c1c(CC(C)C)csc1NC(C)=O`, the Potency result in assay [4] and in assay [5] was “inactive” in each case.
As for `COC(/C(=N/O)c1ccc(Cl)cc1)c1ccccc1` (stereo not drawn), the activation in assay [1] was 9.01% [at 17.1 µM, percent relative to cAMP agonist control]. In addition, in assay [2], the Potency result was “inactive”. Besides, in assay [3], the activity change, negative = inhibition is -2% [at 30.8 µM].
As for `Cc1nc2ccccc2c(C)c1C(=O)c1ccccc1`, the Potency result in [4] was “inactive”. Besides, the activation in assay [5] was -2.6% [at 30.8 µM].
On to `COC(=O)c1ccc2nc(-c3ccc(C)cc3)c(Cc3cccc(F)c3)n2c1`, for which the Potency entry in [4] and in assay [5] was “inactive” in each case.
Regarding `O=C(O)CCN1C(=O)/C(=C\c2cccc(OCC(=O)Nc3ccc(Cl)cc3)c2)SC1=S`, the Potency entry in assay [1], in assay [2] and in assay [3] was “inactive” in each case.
For `Nc1nc(N)c2c(ccc3c2ccn3Cc2cccc([N+](=O)[O-])c2)n1`, the Potency in assay [1] was 100 µM (active).
In the case of `O=C(c1ccccc1Br)N(Cc1ccccc1)c1ccccc1`, in assay [1], the activation was 0.0919% [at 17.1 µM, percent relative to cAMP agonist control]. Moreover, the Potency result in assay [2] was “inactive”. In addition, the activity change, negative = inhibition in [3] is -1.15% [at 30.8 µM].
As for `Cc1c(CCC(=O)O)c(=O)oc2cc(OCc3ccccc3Br)ccc12`, the Potency result in assay [1], in assay [3] and in [5] was “inactive” throughout. The Potency in assay [2] is 84.9 µM (active).
For `CCOc1cc(/C=C2\SC(=Nc3ccc(CC)cc3)NC2=O)ccc1OCC(=O)O`, the Potency result in assay [1], in [2], in assay [3] and in [5] was “inactive” throughout.
Take `COc1cc2cc(Oc3ccc4ccc(=O)oc4c3)c(=O)oc2cc1O`: the Potency in assay [6] was 2 µM (active); in assay [7], over 46 µM; in assay [8], over 46 µM. The Potency result in [9], in assay [10], in assay [11], in assay [13], in assay [14] and in assay [2] was “inactive” each time. Moreover, the outcome in [12] and in assay [15] was inactive. In addition, in [1], the activation is 1.41% [at 17.1 µM, percent relative to cAMP agonist control]. Moreover, the activity change, negative = inhibition in assay [3] is -3.83% [at 30.8 µM].
As for `Cc1cc2nc3c(=O)n(Cc4ccccc4)c(=O)[nH]c3nc2cc1N`, the Potency in [16] is 3.66 µM (active). Further, the activation in assay [1] is 16.2% [at 17.1 µM, percent relative to cAMP agonist control]. Also, the Potency result in assay [2] was “inactive”. Also, in [3], the activity change, negative = inhibition was 0.816% [at 30.8 µM].
Regarding `COc1ccc(CCn2c(O)cc3nn(-c4nc5ccccc5s4)c(=O)c-3c2C)cc1`, the Potency entry in assay [1], in assay [2], in assay [3] and in [5] was “inactive” each time.
`Cc1cc(Br)cn2c(Cc3ccsc3)c(-c3ccco3)nc12`: the activation in [1] was 5.83% [at 17.1 µM, percent relative to cAMP agonist control]; in assay [5], 27.6% [at 30.8 µM]. In [2], the Potency entry was “inactive”. For the same compound, the activity change, negative = inhibition in [3] is 4.94% [at 30.8 µM].
Consider `Cn1c(SCC(=O)Nc2cccc(C(=O)O)c2)nnc1-c1cc2cc(Br)ccc2o1`, for which the Potency result in [1], in assay [2], in assay [3] and in assay [5] was “inactive” in each case.
Regarding `CCOC(=O)c1cc(-c2ccc(/C=C3/C(=O)N(c4ccc(C(=O)O)cc4)N=C3C)o2)ccc1Cl`, the Potency entry in [1], in assay [2], in assay [3] and in [5] was “inactive” in each case.
